# Source: PubChem (National Center for Advancing Translational Sciences (NCATS))
# The list is not random: actives were taken first. Their share in the collection is about 2.7%.
# 12-LOX inh: Primary qHTS assay for inhibitors of human arachidonate 12S-lipoxygenase (ALOX12): Round 2; Polyunsaturated fatty acid lipoxygenase ALOX12 (Homo sapiens), P18054; purified 12hLO, xylenol orange hydroperoxide absorbance; Potency, µM (titrated, usually from 108 µM), for the others: top-dose activity change, negative = inhibition, usual class: inhibitors; 580,000 compounds, 1.1% hits; AID 1671190, 2021; note: potency is the fitted concentration of half-maximal effect; % is set by controls: 0 for no effect and ±100 for the full control effect
#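 Hydroperoxide product was detected by ferrous iron/xylenol orange as the 573 to 405 nm absorbance ratio. Arachidonic acid at 40 uM (final) was turned over for 30 min at room temperature by 150 nM human 12hLO, pH 7.0 Hepes buffer, after 15 min compound preincubation.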
# Nrf2 ARE act: qHTS of Nrf2 Activators. AREc32 ARE-luciferase reporter (MCF7-derived line), luminescence, 24 h. Potency, µM (series often up to 46.1 µM), inactives show at the highest dose activation, actives largely listed as activators. 410,000 compounds, 0.31% hits; note: potency is the fitted concentration of half-maximal effect; % of control where 0% means no effect; nearly all actives have a fitted effect of over 65% in size
#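 Luciferase luminescence (Steady-Glo, 30 min at room temperature) served as the read-out of ARE activation in AREc32 cells treated with compounds for 24 hr at 37 deg C.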
# A549 tox: Nrf2 qHTS screen for inhibitors: counterscreen for cytotoxicity | A549 ARE-Fluc cells, CellTiter-Fluor viability, 18-24 h | Potency, µM (titrated, usually from 46 µM), for the others: at the top dose activity change, negative = cytotoxicity, most hits filed as inhibitors | 390,000 compounds, 0.16% hits | AID 504648, 2011; note: potency is the fitted concentration of half-maximal effect; % is set by controls: 0 for no effect and ±100 for the full control effect
#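 A549 ARE-Fluc cells in 5% FBS OPTI-MEM, 5000 cells/well, rested 2 h then exposed to compounds in concentration-response for 18-24 h at 37 °C. Viability by CellTiter-Fluor fluorescence (Ex 405/Em 525) after 30 min; luciferase luminescence (BugLite, 15 min, RT) read afterwards.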
# LDHA block: qHTS assay for inhibitors of human lactate dehydrogenase. L-lactate dehydrogenase A chain (Homo sapiens), P00338. purified LDHA, NADH/diaphorase-resazurin fluorescence; stronger effect = lower value. activity change, % (values are at about 110 or 230 µM). 480,000 compounds, 0.15% hits. AID 1347041, 2019; in the data active = activity change below about -30%; inconclusive = mostly about -25% to -30%;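 note: plate controls were DMSO wells for no effect and wells without enzyme for full effect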
#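 Enzyme activity of human lactate dehydrogenase 5 (2 nM; 0.06 mM NADH, 0.2 mM pyruvate, 5 min, RT) is measured via a resazurin/diaphorase fluorescence readout of residual NADH.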
# ERG Ets-DNA blk: qHTS for Small Molecule Inhibitors of the ERG Ets/DNA interaction | Transcriptional regulator ERG (Homo sapiens), P11308 | fluorescence polarization, His-ERG Ets domain / labelled DNA | Potency, µM (top dose mostly 76.9 µM), for the others: at the highest dose FP activity, negative = inhibition, hits mostly inhibitors | 370,000 compounds, 0.028% hits; active = well fitted inhibition curve with a large enough effect in the polarisation, with a control signal flat; inconclusive = small, poorly fitted or top-dose-only effect, or effect the other way, or a change in a side signal; inactive = no such curve, though single readings can be large or run the other way; the % refers to the polarisation;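 note: polarization taken with two DNA probes labelled with fluorescein and Texas red; potency is the fitted concentration of half-maximal effect; % of control where 0% means no effect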
# Target sequence (P11308 whole entry, looked up, the tested form may be a part): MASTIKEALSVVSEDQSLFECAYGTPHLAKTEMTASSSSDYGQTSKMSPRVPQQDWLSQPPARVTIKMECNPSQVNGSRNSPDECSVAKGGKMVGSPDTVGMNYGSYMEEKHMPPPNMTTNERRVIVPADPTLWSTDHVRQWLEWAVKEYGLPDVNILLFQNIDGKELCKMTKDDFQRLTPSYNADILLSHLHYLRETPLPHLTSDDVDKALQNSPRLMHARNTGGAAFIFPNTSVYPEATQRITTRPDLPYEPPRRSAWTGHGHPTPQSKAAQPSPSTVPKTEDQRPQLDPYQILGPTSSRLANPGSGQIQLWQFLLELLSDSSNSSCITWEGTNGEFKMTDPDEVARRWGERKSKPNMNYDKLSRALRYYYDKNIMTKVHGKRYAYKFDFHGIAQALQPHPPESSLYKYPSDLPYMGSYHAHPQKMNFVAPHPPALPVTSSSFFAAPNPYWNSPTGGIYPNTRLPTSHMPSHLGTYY
#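 His-tagged ERG Ets domain (1 uM in the protein solution; 300mM KCl, 50mM Tris-HCl, 1mM EDTA, 1mM DTT, pH 7.5) received compound, then a probe mix of 5 nM fluorescein-DNA and 100nM Texas-615-DNA. Fluorescence polarization was read for both dyes.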
# Nrf2 inh: Nrf2 qHTS screen for inhibitors. A549 ARE-Fluc reporter, luciferase luminescence, 18-24 h. Potency, µM (titrated, usually from 46 µM), without a hit: at the highest dose activity change, negative = inhibition, most hits filed as inhibitors. 360,000 compounds, 2.1% hits; note: potency is the fitted concentration of half-maximal effect; % is set by controls: 0 for no effect and ±100 for the full control effect; nearly all actives have a fitted effect of over 60% in size
#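 Quantitative HTS in A549 cells stably bearing an antioxidant response element-firefly luciferase construct. Inhibition of Nrf2-driven transcription was scored by luminescence after 18-24 h of compound exposure at 37 °C.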
# Starred values were filed as active, the others as inactive; ? = inconclusive; . = no result given; [ ] = another dose, or the depositor's remark. Unless noted, calls come from the whole dose curve; as a rule, active = well fitted curve in the direction sought with a large enough effect; inconclusive = small, poorly fitted or top-dose-only effect, or another doubt; inactive = no such curve, though single readings can be large; an effect the other way counts as inactive or inconclusive.
SMILES,12-LOX inh,Nrf2 ARE act,A549 tox,LDHA block,ERG Ets-DNA blk,Nrf2 inh
C/C(=N/NC(=S)NCc1ccccc1)c1ccncc1,-5.1%,.,.,1.6,.,.
O=C(COCc1cc(-c2cccs2)on1)Nc1cc(Cl)ccc1O,-15.5%,3.55µM*,-0.1%,-11.1,3.0%,-11.2%
COc1ccccc1/C(C)=N/NC(=S)NCc1ccccc1,39.8µM*,3.8%,2.4%,-1.3,-6.3%,-8.9%
NC(=O)C(Cc1ccccc1)NS(=O)(=O)c1ccc(Cl)s1 (stereo not given),-10.8%,.,.,-5.8,.,.
CN(CC(=O)Nc1ccccc1F)CC(=O)Nc1ccc(F)c(F)c1F,-3.7%,0.3%,10.2%,-1.4,-6.6%,13.3%
COc1c(CNC(C)c2nnc3n2CCCCC3)c(C(C)C)nn1C (stereo not given),7.5%,.,.,5.3,.,.
C#CCN(C(=O)c1ccc(-c2cnco2)cc1)C1CCCCC1,-24.6%,.,.,8.1,.,.
CN(C)C1(CN=Cc2cc(Cl)cc([N+](=O)[O-])c2O)CCCCC1,17.8µM*,5.2%,-6.4%,6.5,-5.7%,1.5%
CN(C)C(=O)c1cc2c(F)cccc2[nH]1,-9.1%,.,.,1.4,.,.
CCCCC(=O)Nc1oc2c(C)cccc2c(=O)c1-c1ccccc1,-12.1%,.,.,-4.9,.,.
O=C(O)[C@H]1CC=C[C@H]2CCN(Cc3ccc(Cl)c(Cl)c3)C(=O)[C@@H]12,?,3.3%,2.5%,5.0,-3.5%,-13.4%
CN(Cc1ccccc1)C(=O)c1ccc(NC(=O)Cc2ccc(NC(=O)C3CCN(C(=O)CCc4ccccc4)CC3)cc2)cc1,7.1%,2.2%,5.2%,-0.8,-1.0%,?
COc1ccc(/C=N/N=C2/NC(=O)C(CC(=O)O)S2)cc1OCc1ccc(Cl)cc1Cl (stereo not given),-28.4%,-0.8%,0.5%,-45.5*,-0.8%,-5.6%
COc1ccc(-c2ccc([C@H]3[C@@H]4C=CCC[C@@]4(C)C(=O)N3Cc3ccccc3)c(F)c2)cc1OC,-8.1%,-1.0%,-5.6%,-6.2,-6.2%,20.6µM*
COCC(=O)N[C@H]1C[C@@H](CO)N(Cc2c[nH]c3ccccc23)C1,20.7%,.,.,.,.,.
CCCn1c(Cl)nc2c1c(=O)n(C)c(=O)n2C,11.4%,.,.,0.2,.,.
CC(=O)N1CCN(c2ccc(NCc3ccc(F)cc3)cc2)CC1,?,3.5%,-2.9%,10.3,3.2%,?
COc1cc(CN2CCN(c3ncc(Cc4ccccc4)cn3)CC2)cc(OC)c1,-6.9%,.,.,.,.,.
Cc1ccc(C(=O)Nc2ccc3oc(-c4ccncc4)nc3c2)c(Cl)c1,22.2%,-0.4%,-3.4%,3.2,-1.4%,-13.3%
O=C(O)CCCC[C@@H]1SC[C@@H](NC(=O)c2ccccc2)[C@@H]1O,3.6%,.,.,0.3,.,.
CN=c1nc(-c2ccccc2)n(-c2ccccc2)s1,?,13.8%,-7.0%,-7.6,-8.5%,?
COc1cc(/C=C(/C#N)c2ccccc2)ccc1Oc1ccc([N+](=O)[O-])cn1,0.0%,1.6%,?,-2.3,0.0%,14.6µM*
Cc1ccc(CNC(=O)CCc2ncc(-c3ccc(C)c(C)c3)o2)cc1,0.8%,.,.,-6.9,.,.
CCCCNC(=S)NCc1ccc2c(c1)cc(C)n2C,39.8µM*,2.4%,-1.3%,-0.9,2.8%,3.7%
O=CNNC(=S)Nc1ccccc1C(F)(F)F,-4.3%,.,.,1.6,.,.
SMILES,12-LOX inh,Nrf2 ARE act,A549 tox,LDHA block,ERG Ets-DNA blk,Nrf2 inh
O=C(Nc1nc(-c2ccco2)cs1)c1ccccc1,?,?,4.8%,-0.2,1.3%,.
CC(C)[C@H](NC(=O)c1ccccc1Cl)C(=O)Nc1nc(-c2ccccn2)cs1,40.5%,-0.2%,-26.8%,0.9,8.3%,14.6µM*
Cc1nc2ccc(C(=O)NC(C)c3ccccc3)cc2nc1C (stereo not given),-5.7%,.,.,-21.8,.,.
CC(C)(C)C(=O)NC(=S)NNC(=O)c1ccc(-c2ccccc2)cc1,.,-1.7%,?,-2.0,-2.8%,2.91µM*
Cc1nc2ccc(NS(=O)(=O)c3cccs3)cc2s1,-41.7%,.,.,-20.5,.,.
Cc1ccc(NC(=O)N/C=C/c2ccco2)cc1C,28.2µM*,3.2%,-4.6%,2.5,0.2%,5.6%
Cc1nc(NC(=O)CSc2nccn2C)sc1C(=O)N(C)C,17.8µM*,-0.4%,5.2%,-2.5,-7.3%,15.2%
CN1/C(=C\C(=O)COC(=O)c2ccc(O)c(O)c2)C(C)(C)c2ccccc21,10µM*,3.9%,?,18.2,93.2%,?
Cc1ccc(C(=O)NCCC2=CCCCC2)cc1S(=O)(=O)N1CCOCC1,-19.6%,4.5%,0.0%,-1.2,-1.1%,?
Cc1ccc(-n2c(-c3nn(C)c(C)c3Cl)n[nH]c2=S)cc1,31.6µM*,-0.8%,-0.6%,-10.6,1.8%,5.9%
O=[N+]([O-])c1cccc(S(=O)(=O)Nc2ccc(Cc3ccncc3)cc2)c1,-21.3%,0.4%,1.9%,-1.1,0.6%,16.4µM*
Cc1onc(-c2ccccc2)c1C(=O)OCC(=O)Nc1ccc(Cl)cc1,-29.6%,0.3%,?,-6.6,2.2%,23.1µM*
CC(C)N(CC(=O)Nc1ccc(Cl)cc1C(F)(F)F)C(=O)CCl,-20.0%,?,?,0.9,12.1%,13µM*
Brc1ccc(-c2nnc(-c3cccs3)o2)o1,?,.,.,2.1,.,.
O=C(Nc1ccc(N2CCCC2)cc1)c1cccc(-c2cc3ccccc3oc2=O)c1,11.2µM*,0.4%,0.7%,-1.3,-3.4%,-13.4%
Cc1ccc2c(c1)N=C(c1ccc(F)cc1)CO2,?,?,-5.3%,5.6,9.2%,.
O=C(Nc1cccc(-c2nc3ccccc3s2)c1)[C@@H]1CCCN1C(=O)c1cccs1,39.8µM*,.,.,8.5,.,.
CCC(C)NC(=O)c1ccccc1NS(=O)(=O)c1cccc(C(=O)O)c1 (stereo not given),0.9%,.,.,7.2,.,.
O=C(c1ccco1)N1CCN(c2ncnc3c2[nH]c2ccc(Br)cc23)CC1,0.2%,-1.3%,-17.1%,-7.3,2.7%,8.2µM*
Cc1ccc(C)n1C1C(=O)N(C)c2ccc(Cl)cc21 (stereo not given),44.7µM*,.,.,.,.,.
O=C(NCCNCc1ccccc1)c1ccco1,28.2µM*,4.0%,-23.0%,-0.8,1.1%,?
CCn1c(CSc2nnc(-c3ccncc3)n2CCOC)nc2cc(C(=O)O)ccc21,?,-0.5%,-1.9%,-1.5,5.01µM*,-1.3%
